PLC-beta3 inh = human PLC-beta3 inhibitors, primary screen, biochemical, fluorescence. 370,000 compounds, 0.18% hits. inhibition, % at 12.2 µM. Purified PLC-beta3, fluorogenic substrate. AID 720704, 2013; in the data active = inhibition above about 11%;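 also: 0% = median of compound wells on plate and 100% = full blocker control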
ADAM10 inh = human ADAM10 inhibitors, primary screen, biochemical, QFRET, HTS | recombinant ADAM10, EDANS/DABCYL FRET peptide cleavage, 3 h | inhibition, % at 7 µM | 370,000 compounds, 0.62% hits | AID 720582, 2013;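 active = inhibition above a per-campaign cutoff equal to the mean of compounds falling between control-based bounds plus 3 SD, cut at about 20% in these data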;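 also: 0% = DMSO wells while the 100% control is not disclosed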
proKLK7 act = proKLK7 zymogen activators, primary screen, biochemical, fluorescence intensity; activation, % at 7 µM; AID 652039, 2013; 370,000 compounds, 0.9% hits; Kallikrein-7 (Homo sapiens), P49862; purified proKLK7, EDANS-DABCYL substrate fluorescence; 100% is mature enzyme control, 0% vehicle;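 active = activation above the mean of all tested compounds plus 3 SD, computed per campaign excluding outliers beyond control limits, cut at about 13% in these data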
PLCg1 inh = PLC-gamma1 enzyme inhibitors, primary screen, biochemical, fluorescence, purified enzyme; 1-phosphatidylinositol 4,5-bisphosphate phosphodiesterase gamma-1 (Homo sapiens), P19174; fluorogenic substrate; inhibition, % at 12.2 µM; 370,000 compounds, 0.84% hits; AID 720700, 2013
ADAM17 inh = ADAM17 inhibitors, primary screen, biochemical, QFRET; inhibition, % at 6.95 µM; 370,000 compounds, 0.83% hits; recombinant ADAM17, EDANS/DABCYL FRET peptide cleavage; Disintegrin and metalloproteinase domain-containing protein 17 (Homo sapiens), P78536;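 active = inhibition above the mean of compounds lying between control limits plus 3 SD, set per campaign, cut at about 8.5% in these data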;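 also: 0% = DMSO-only wells as the low control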
PLCg1 ctr = PLC-gamma1 enzyme inhibitors, counter-screen for PLC-beta3 inhibitor project, biochemical, fluorescence. shares compounds with PLCg1 inh. purified PLC-gamma1, fluorogenic substrate. inhibition, % at 12.3 µM. 3,300 compounds, 3.1% hits. AID 743258, 2014
PLCb3 confirm = PLC-beta3 inhibitor confirmation, biochemical, fluorescence, purified enzyme | shares compounds with PLCg1 inh | fluorogenic substrate fluorescence | inhibition, % at 12.3 µM | 3,300 compounds, 1% hits; in the data active = inhibition above about 11%
* hit, by the source's call; x = no result shown. Shown are actives, neighbours in structure and some others; about 2.9% of the full set was active somewhere. Rule as the data show it, unless noted: active = inhibition above about 9.5%; inactive = the rest.

SMILES	PLC-beta3 inh	ADAM10 inh	proKLK7 act	PLCg1 inh	ADAM17 inh	PLCg1 ctr	PLCb3 confirm
CC1CCCCN1S(=O)(=O)c1ccc(N(C(=O)c2cnccn2)C(C(=O)NC2CCCCC2)c2cccs2)cc1 (stereo not drawn)	3	8	1	12*	5	-7	-3
CN1CCC(NC(=O)c2ccncc2)CC1	-1	-3	0	-1	-2	x	x
Cc1ccc(C(=O)Nc2cc(S(=O)(=O)N3CCOCC3)ccc2N2CCCC2)cc1	-1	-9	0	1	0	x	x
C=CCOC(=O)C1=C[C@@H](c2ccc(C(F)(F)F)cc2)C[C@@H](OCc2ccc(CO)cc2)O1	-6	11	1	-1	-1	x	x
CCc1c(C)sc(NC(=O)Cn2nc(C)c([N+](=O)[O-])c2C)c1C(N)=O	-1	-1	0	-2	1	x	x
COc1ccc(-n2nc(C(=O)NCC(=O)N3CCC(C)CC3)c3ccccc3c2=O)c(OC)c1	-15	9	1	-7	1	x	x
COc1ccc(C[C@H]2CN3C(=NC[C@@H]3Cc3ccc(O)cc3)N2CCNC(=O)c2ccc(C)c(Br)c2)cc1	2	-4	1	5	-3	x	x
CCN1C(=O)c2ccccc2S(=O)c2ccc(C(=O)N3CCCCCC3)cc21 (stereo not drawn)	11*	11	0	6	-1	-6	-4
COC(=O)[C@]12C[C@H](CC(=O)NCC3CCCCC3)C(=O)N(Cc3cccc4ccccc34)C1=C[C@H](C1CCCC1)O[C@@H]2C	1	-5	0	11*	-3	-1	-8
CC(C)C(=O)Nc1cccc(NC(=O)c2cc3ccccc3o2)c1	1	8	0	0	0	x	x
O=C(Nn1c(SCc2cccc([N+](=O)[O-])c2)nc2ccccc2c1=O)c1ccccc1	4	13	0	11*	6	-1	3
CCCN1CCS(=O)(=O)N(Cc2cn(Cc3ccc(F)cc3)nn2)C(C(=O)OC)C1 (stereo not drawn)	0	6	0	1	1	x	x
COCCNC(=O)C1CCCN(C(=O)COc2ccc(C(C)(C)C)cc2)CC1 (stereo not drawn)	2	-2	0	0	-4	x	x
Nc1ccc(N2CCCCC2)cc1N1CCCCC1	-9	1	0	-12	-1	x	x
CC(C)(C)c1ccc(OC(=O)c2ccc3snnc3c2)cc1	2	11	0	10*	6	0	4
CCOc1ccc(-c2n[nH]c(C)c2Oc2ccccc2OC)c(O)c1	3	20	0	9.6*	8	-4	-2
Cc1cccc(NC2=C(NC(=O)c3ccccc3)C(=O)c3ccccc3C2=O)c1	6	12	0	10*	7	5	4
N#Cc1c(NC(=O)CSc2nnnn2C2CCCCC2)sc2c1CCCC2	3	6	0	10*	2	-6	3
COCC1CCN(C(=O)c2cc(COc3ccccc3SC)on2)C1 (stereo not drawn)	-6	-2	0	-2	0	x	x
CCOC(=O)c1csc(-c2sccc2Br)n1	1	12	0	14*	7	-4	-4
CCOc1ccccc1NC(=O)CSc1nc(=O)n(Cc2ccccn2)c2c1CCC2	-5	-14	0	-1	-2	x	x
Cc1c(C(=O)N/N=C/c2cccs2)nnn1-c1nonc1N	2	-69	0	12*	3	-1	5
O=C1c2c(-c3ccc(Br)cc3)noc2CCN1Cc1cn(-c2ccccc2)nn1	5	4	1	3	8	x	x
COc1ccc(CN2CC(=O)N3[C@H]4c5ccc(OC)cc5OC[C@@H]4[C@H](c4ccccc4)[C@]3(C)C2=O)cc1	4	12	0	3	3	x	x
Clc1cccc(Cl)c1OCCCCN1CCCCC1	-3	-3	0	12*	-1	2	0

High-throughput results deposited in PubChem by The Scripps Research Institute Molecular Screening Center.
